Assay outcomes from PubChem.
HP1b binding inh: inhibitors of HP1-beta chromodomain binding to methylated histone tails; P83916; AlphaScreen HP1-beta / biotin-H3K9me3 peptide binding; Potency, µM (highest dose often 114 µM), for the others: top-dose activity change, negative = inhibition, usual class: inhibitors; hit rate 0.56% among 390,000; AID 540317; further: potency means the concentration at half of the fitted maximal effect; nearly all actives have a fitted effect of over 70% in size
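Compound inhibition of the preformed complex between 50 nM HP1-beta and 50 nM biotinylated H3K9me3 peptide was read by AlphaScreen. Buffer was PBS pH 7.4 with 0.01% Tween-20. Incubations ran 30 min at room temperature, with 10 ug/mL donor/acceptor beads.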
JMJD2A Tudor inh: JMJD2A Tudor domain (human) inhibition | O75164 | AlphaScreen JMJD2A-Tudor / H3K4me3 peptide binding | Potency, µM (titrated, usually from 114 µM), for inactives: top-dose activity change, negative = inhibition, most hits filed as inhibitors | hit rate 4.4% among 390,000; further: potency means the concentration at half of the fitted maximal effect; on the % scale 0 is the no-effect control and ±100 the full control effect; nearly all actives have a fitted effect of over 50% in size
G9a inh: blocks human histone lysine methyltransferase G9a | Q96KQ7 | G9a H3K9 monomethylation, AlphaScreen, 2 h | Potency, µM (doses to about 102 µM), without a hit: at the highest dose activity, negative = inhibition, usual class: inhibitors | hit rate 8.8% among 350,000 | AID 504332; further: potency means the concentration at half of the fitted maximal effect; on the % scale 0 is the no-effect control and ±100 the full control effect; nearly all actives have a fitted effect of over 75% in size
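AlphaScreen detection with an anti-monomethyl H3K9 antibody quantified product after a 2 h room-temperature reaction containing 500 nM biotinylated H3K9 peptide, 20 µM SAM and 20 nM enzyme, which had been preincubated 15 min with compound.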
BAZ2B block: inhibitors of human BAZ2B bromodomain | Q9UIF8 | hit rate 4.4% among 360,000 | AID 504333 | AlphaScreen BAZ2B-H3K14Ac peptide displacement | Potency, µM (titrated, usually from 114 µM), for inactives: at the top dose activity change, negative = inhibition, actives largely listed as inhibitors; further: potency means the concentration at half of the fitted maximal effect; on the % scale 0 is the no-effect control and ±100 the full control effect; nearly all actives have a fitted effect of over 60% in size
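Multi-concentration screen (max 110 uM) measuring displacement of acetylated histone H3 peptide from BAZ2B by AlphaScreen, using 50 nM protein, 50 nM peptide and 10 ug/mL streptavidin donor plus Ni-chelate acceptor beads.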
L3MBTL1 inh: inhibitors of human L3MBTL1; Q9Y468; AlphaScreen L3MBTL1–H3K9me1 peptide binding; Potency, µM (highest dose often 57.1 µM), inactives show at the top dose activity, negative = inhibition, usual class: inhibitors; hit rate 0.66% among 230,000; further: potency means the concentration at half of the fitted maximal effect; on the % scale 0 is the no-effect control and ±100 the full control effect; nearly all actives have a fitted effect of over 60% in size
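AlphaScreen proximity signal between nickel-chelate acceptor and streptavidin donor beads (final 10 ug/mL) reports binding of 50 nM L3MBTL1 to 75 nM biotin-H3 K9me1 peptide; complex incubated with compounds 30 min at room temperature; cefsulodin titration as control.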
PI5P4K alpha inh: PI5P4K alpha (human) kinase inhibition | PI5P4Kalpha enzyme, ADP-Glo luminescence, 60 min; active compounds read low | P48426 | max response, % | hit rate 1.2% among 330,000; active means max response of -50% or lower; inconclusive means between -30% and -50%; inactive means -30% or higher; further: value at the top dose of about 77 µM; on the % scale 0 is the no-effect control and ±100 the full control effect
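Reactions run in 0.038 M HEPES pH 7.4, 0.28 mM EGTA, 0.1% CHAPS and 5% DMSO, with PI5P4Kalpha, substrate, compound and 5 microM ATP final, one hour at room temperature. Readout is ADP-Glo luminescence.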
* marks the source's active call; other numbers are inactive results; ? = inconclusive; nt = no result given; ! = a repeat was not active; [ ] = another dose, or the depositor's remark. In the library only some 11% were active in any assay of this set; here they are far more common. Unless noted, the call rests on the fitted dose curve; in most records, active means well fitted inhibition curve with a large enough effect; inconclusive means small, poorly fitted or top-dose-only effect; inactive means no such curve, though single readings can be large or run the other way.

SMILES | HP1b binding inh | JMJD2A Tudor inh | G9a inh | BAZ2B block | L3MBTL1 inh | PI5P4K alpha inh
Cc1ccc(-c2ccccc2)n1-c1ccc(C(=O)O)cc1 | 1.3% | ? | 10µM* | ? | -14.4% | 0.3
Cc1ccc(-c2nnn(CC(=O)N(CC(=O)NCCC(C)C)c3ccc(F)cc3)n2)cc1 | 30.3% | -6.2% | 8.2%[59 µM] | -3.1% | nt | nt
O=C(O)c1cc(N/N=C/c2cccc3ccccc23)ccc1Cl | 3.8% | -15.8% | ? | -10.0% | nt | -14.1
Cc1cc(C)c2nc(N3C(=O)C(O)=C(C(=O)c4ccco4)C3c3ccco3)sc2c1 (stereo not given) | -21.2% | 50.1µM* | ? | 44.7µM* | nt | -53.4*
CC1=CC(C)(C)Nc2ccccc21 | 24.2% | ? | 6.4%[0.501 µM] | 50.1µM*! | ? | 5.6
CCCN1CCC(=O)N(C(CSc2ccc(OC)cc2)c2ccccc2)CC1 (stereo not given) | 31.6% | -19.3% | nt | nt | nt | nt
O=C1CCCC(O)=C1N=Nc1ccc(C(=O)O)cc1 | 44.7µM* | -11.8%[11.4 µM] | 8.91µM* | 22.4µM* | 3.16µM* | ?
Cc1nc(SCC(=O)Nc2ccc3c(c2)OCCO3)nc(C)c1C | 55.9% | -9.0% | 22.4µM* | -11.0% | -2.2% | -4.9
C/C(=N/NS(=O)(=O)c1cccc([N+](=O)[O-])c1)c1c[nH]c2ccccc12 | 5.4% | -24.5% | 25.1µM* | 50.1µM* | nt | -9.5
NC(=S)NCc1cccnc1 | 26.2% | -7.4% | 3.2% | 0.5% | -1.3% | -1.6
COc1cc(CN(C(=O)c2ccc(OC(C)C)cc2)c2ccccn2)cc(OC)c1OC | 27.4% | -10.9% | -18.5%[59 µM] | -18.7% | nt | nt
CCOC(=O)c1[nH]c(C)c(CCC(=O)Nc2cc(Cl)ccc2C)c1C | 15.0%[57 µM] | -8.1% | 6.5%[59 µM] | 9.3% | nt | nt
C[C@@H]1NC(=O)[C@H](CCCN=C(N)N)NC(=O)c2cc([N+](=O)[O-])cc(I)c2OCC[C@@H](C(=O)NC(CC(=O)O)C(N)=O)NC1=O (stereo not given in full) | nt | nt | 39.8µM* | -28.2% | -2.9% | nt
CCN(CC)CCCC1(CN)OCCc2ccccc21 (stereo not given) | 22.8% | -3.1% | 25.1µM* | -1.0% | -8.9% | 9.2
Cc1c(-c2ccc(Cl)cc2)oc(=O)c2c(N)n(-c3ccccc3)nc12 | 4.8% | -34.0% | -7.6%[59 µM] | 50.1µM* | -2.0% | 15.3
COc1cc(/C=C2\SC(=S)N(C(Cc3ccccc3)C(=O)O)C2=O)ccc1O (stereo not given) | ? | -32.3% | nt | 35.5µM* | -12.3% | -9.1
Cc1nn(C)cc1C(=O)Nc1ccc2c(c1)OCCO2 | -5.0% | -10.3% | 31.6µM* | 3.4% | nt | 0.5
CC(=O)n1nc(-c2ccco2)nc1N | 36.5% | -5.5% | -17.6% | 5.7% | -0.3% | 2.2
Cc1c(C)[n+](=O)c2c(n1[O-])C(Br)CCC2Br (stereo not given) | 31.4% | 79.4µM* | 1µM* | 79.4µM* | -3.7% | 4.0
COc1ccc(C2=Nn3c(nnc3-c3cccc(OC)c3OC)SC2)cc1OC | nt | -3.4% | nt | nt | nt | nt
CC(C)CCNC(=O)C(NS(=O)(=O)c1ccc2c(c1)c(=O)n(C)c(=O)n2C)c1ccccc1 (stereo not given) | 56.4% | -14.2% | 8.91µM* | 8.4% | nt | 3.2
CCOc1cc(/C=C2\SC(=S)N(NS(=O)(=O)c3ccccc3)C2=O)ccc1O | 2.5% | -26.8% | -1.4%[2.33 µM] | ? | nt | -66.9*
C=CC#CC1(O)CC(C)[N+](C)(C)CC1C (stereo not given) | ? | 22.4µM* | 28.2µM* | -8.1% | 3.8% | -11.3
COc1ccccc1-n1ccnc1SCC(=O)NC1CCCC1 | 2.0% | -9.4% | -5.1% | -3.6% | nt | -8.4
CCc1ccc(-n2c(=O)c3cccnc3n2CC(=O)N(CC)c2cccc(C)c2)cc1 | 142.3% | 90.3% | 41.9%[59 µM] | 94.6% | nt | nt
CC(C)c1ccc(NS(=O)(=O)c2ccc3nc(-c4ccccc4)[nH]c3c2)cc1 | 30.9% | -17.1% | 10.9%[59 µM] | -2.7% | nt | nt
CNC(=S)N(C)/N=C1/C(=O)N(Cc2c(Cl)cccc2Cl)c2ccccc21 | -49.0% | 5.01µM* | -19.7%[12.7 µM] | 25.1µM* | -10.0% | 0.6
CC1(C)CC(=O)c2cc(C(=O)Nc3ccc(Cl)cc3)c(=O)[nH]c2C1 | 44.4% | -11.6% | 24.1%[59 µM] | 1.3% | nt | nt
